Records with an inconclusive call do not appear. Entries that show only a call come without a potency. Calls of active or inactive are those of the source. Calls come from the whole dose curve.

The assay in a line: qHTS for Inhibitors of Cell Surface uPA Generation: Wild-type Protective Antigen (WT-PrAg) Counterscreen for Cherry-picked Compounds. As to conditions: cells, WT protective antigen toxicity counterscreen; series mostly up to 115 µM. In general terms: Quantitative high-throughput screening tests each substance at several concentrations.
In the case of `COc1cc(F)ccc1S(=O)(=O)n1c(C)nc2ccccc21`, the Potency result is “inactive”.
The value for `CC1CS(=O)(=O)CCN1N=Cc1ccc([N+](=O)[O-])o1` (stereo not given) was “inactive”; that for `CCCCNc1nnc(SCC(=O)c2c(N)n(CCC)c(=O)[nH]c2=O)s1` was “inactive”.
`CCN(CC)S(=O)(=O)c1cc(NC(=O)COC(=O)C2CCC2)ccc1C`: the Potency entry was “inactive”.
The value for `COC(=O)[C@@]1(Cc2ccc(F)cc2)[C@H]2c3cc(C(=O)N(C)C)n(Cc4c(CO)[nH]cc(C)c4=O)c3C[C@H]2CN1C(=O)c1ccccc1` was “inactive”; that for `Cc1cc(=O)n2nc(N3CCCC(C(=O)NCc4ccc(Cl)cc4)C3)sc2n1` (stereo not given) was “inactive”.
In the case of `CC(=O)N1CCN(C(=O)CSc2cc(C)c(Br)cc2C)CC1` it was “inactive”; in that of `COc1ccc2c(c1)c1nnc(SCC(=O)Nc3ccccc3F)nc1n2C`, “inactive”; in that of `Cc1nc(SCC(=O)NCCN2C(=O)CSC2=O)nc(C)c1C`, “inactive”.
`COc1ccc([C@@H]2[C@@H]3C(=O)N(C(C)(C)C)C(=O)[C@@H]3[C@]3(C)C(=O)N(c4cccc(Cl)c4)C(=O)N23)cc1`: the Potency result was “inactive”.
In the case of `O=C(Nc1ccc(S(=O)(=O)N2CCOCC2)cc1)c1cc(-c2ccccc2O)n[nH]1` it was “inactive”.
Regarding `O=C(c1cc2cc([N+](=O)[O-])ccc2s1)N1CCOCC1`, the Potency entry is “inactive”.
The value for `COc1ccc(NC(=O)CCNS(=O)(=O)c2ccccc2F)cc1S(=O)(=O)N1CCOCC1` was “inactive”.
The value for `CCOC(=O)Oc1c(OC)cc(C(=O)O[C@@H]2C[C@@H]3CN4CCc5c([nH]c6cc(OC)ccc56)[C@H]4C[C@@H]3[C@H](C(=O)OC)[C@H]2OC)cc1OC` was “inactive”; that for `CN(CC(=O)N(C)CC(=O)Nc1c(Cl)cccc1Cl)Cc1ccccc1F` was “inactive”.
The value for `Cc1cc(/C=N/NC(=O)c2ccccc2F)c(C)n1-c1ccccc1` was “inactive”; that for `COCC(=O)N1Cc2ccccc2-n2nncc2C1` was “inactive”; that for `O=C(c1ccco1)N1CCN(c2ncccn2)CC1` was “inactive”.
Regarding `CCN(CC)CCNC(=O)/C(=C/c1cn(CC)c2ccccc12)NC(=O)c1cc(OC)c(OC)c(OC)c1`, the Potency result is “inactive”.
The value for `CC1CC(C)CN(CCCNC(=O)CN2C(=O)CSc3ccc(S(=O)(=O)N4CCOCC4)cc32)C1` (stereo not given) was “inactive”; that for `Cc1ccc(S(=O)(=O)NCC(=O)OC(C)C(=O)NCc2ccc3c(c2)OCO3)cc1` (stereo not given) was “inactive”; that for `COc1ccccc1C(=O)Nc1cccc(C(=O)c2ccccc2)c1` was “inactive”.
The value for `O=C(O)CNS(=O)(=O)c1ccc2c(c1)Cc1cc(S(=O)(=O)NCC(=O)O)ccc1-2` was “inactive”.
Take `C/C(=N\NC(=O)c1ccccc1)c1c(C)[nH]n(-c2ccccc2)c1=O`: the Potency result is “inactive”.
The value for `CN(c1ccccc1)S(=O)(=O)c1ccc(C(=O)Nc2nnc(C3CC3)o2)cc1` was “inactive”; that for `COc1ccc(-n2nc(C(=O)Nc3cc(OC)c(OC)c(OC)c3)c3ccccc3c2=O)c(OC)c1` was “inactive”.
The value for `CC1CCCN(C(=O)c2ccc(-c3ccccc3Cl)o2)C1` (stereo not given) was “inactive”.
Consider `Cc1ccc(NS(=O)(=O)c2c(C)nc3sccn3c2=O)c(C)c1`, for which the Potency entry is “inactive”.
In the case of `COc1ccccc1N1CCN(C2CC(=O)N(c3ccccc3)C2=O)CC1` (stereo not given), the Potency entry is “inactive”.
With `Cc1nn(C)c(C)c1S(=O)(=O)N1CCC(C(=O)NC2CCCCCC2)CC1`, the Potency result is “inactive”.
The value for `Cc1ccc2[nH]c(CN3CCN(C)C(CCO)C3)c(C)c2c1` (stereo not given) was “inactive”.
In the case of `Cc1ncc(CN2CCCC(C(=O)c3cccc(OC(C)C)c3)C2)s1` (stereo not given) it was “inactive”; in that of `CCCCn1c(C2CCCCC2)nc2cc3[nH]c(=O)c(C(C)C)nc3cc21`, “inactive”; in that of `CCOC(=O)N1CCN(C(=O)c2ccc3c(c2)sc2nc(-c4ccc(OC)cc4)cn23)CC1`, “inactive”.
For the compound `COc1ccc(NS(=O)(=O)c2cc3c(cc2C)NC(=O)CO3)c(OC)c1`, the Potency result is “inactive”.
`O=C(O)c1ccc(-c2ccc(/C=C3\NC(=O)N(Cc4ccc(Cl)cc4)C3=O)o2)cc1`: the Potency result was “inactive”.
In the case of `COc1ccc(C(C(=O)NC2CCCC2)N(C(=O)c2ccoc2C)c2ccc(C)c(C)c2)cc1` (stereo not given) it was “inactive”; in that of `Cc1ccccc1S(=O)Cc1ccc(C(=O)N2CCN(C(=O)c3ccco3)CC2)o1` (stereo not given), “inactive”; in that of `COc1ccc(S(=O)(=O)c2c(O)c3ccc(C(=O)Nc4ccccc4)cc3[nH]c2=O)cc1`, “inactive”.
`CN(C)C(=O)NC(NC(=S)Nc1ccccc1)C(Cl)(Cl)Cl` (stereo not given): the Potency entry was “inactive”.

Source of the values: PubChem BioAssay AID720518 (National Center for Advancing Translational Sciences (NCATS), 2013).
